Laboratory results reported in PubChem BioAssay.
Where “and” joins values, the source holds several entries; their conditions need not be identical. Identical values can stand only once. Calls of active or inactive are those of the source.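 Rule for the calls, unless noted: active = z-score of at least 1.8 in each of two replicates, scored against plate mean and spread of sample wells; inactive = the rest.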

Columns and labels:
[1] = blockers of cellular phospholipid synthesis – cell-based, LOPAC library, screen 4, primary screen (AID 1347384; call rule not given here); settings: animal cells, phospholipid biosynthesis inhibition screen; at 10 µM
[2] = MELAS cybrid and Rieske KO viability enhancers – cell-based, MELAS cybrids, Rieske KO mouse fibroblasts, CellTiter-Glo, primary screen (AID 1508586;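 active = mean z-score across replicates of 1.96 or higher in either the MELAS or the Rieske mutant cell line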;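 note: z relative to plate mean and SD of compound and empty wells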); settings: low glucose
[3] = viability loss with induced miR-34 in A549 – imaging, A549 dox-inducible miR-34, nuclei and caspase counts, primary screen (AID 1347080;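 active = compounds whose cell count with miR-34 switched on is under 0.7 times the count with it off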); settings: A549 miR-34 inducible, Hoechst nuclei count, 48 h
[4] = target: NAD(+) hydrolase SARM1 (Homo sapiens) (UniProt Q6SZW1); assay: blocking NAD cleavage by SARM1 SAM-TIR – cell lysate, NAD-Glo luminescence (AID 1508614;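 active = compound whose remaining NAD level is above about 45 nM, limit read from the data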;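 note: higher remaining NAD means stronger inhibition of SARM1 NADase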); settings: SAM-TIR HEK293T lysate NADase, at 1 µM, stronger effect = higher value
Sequence of NAD(+) hydrolase SARM1 (Homo sapiens) (Q6SZW1 whole entry, looked up): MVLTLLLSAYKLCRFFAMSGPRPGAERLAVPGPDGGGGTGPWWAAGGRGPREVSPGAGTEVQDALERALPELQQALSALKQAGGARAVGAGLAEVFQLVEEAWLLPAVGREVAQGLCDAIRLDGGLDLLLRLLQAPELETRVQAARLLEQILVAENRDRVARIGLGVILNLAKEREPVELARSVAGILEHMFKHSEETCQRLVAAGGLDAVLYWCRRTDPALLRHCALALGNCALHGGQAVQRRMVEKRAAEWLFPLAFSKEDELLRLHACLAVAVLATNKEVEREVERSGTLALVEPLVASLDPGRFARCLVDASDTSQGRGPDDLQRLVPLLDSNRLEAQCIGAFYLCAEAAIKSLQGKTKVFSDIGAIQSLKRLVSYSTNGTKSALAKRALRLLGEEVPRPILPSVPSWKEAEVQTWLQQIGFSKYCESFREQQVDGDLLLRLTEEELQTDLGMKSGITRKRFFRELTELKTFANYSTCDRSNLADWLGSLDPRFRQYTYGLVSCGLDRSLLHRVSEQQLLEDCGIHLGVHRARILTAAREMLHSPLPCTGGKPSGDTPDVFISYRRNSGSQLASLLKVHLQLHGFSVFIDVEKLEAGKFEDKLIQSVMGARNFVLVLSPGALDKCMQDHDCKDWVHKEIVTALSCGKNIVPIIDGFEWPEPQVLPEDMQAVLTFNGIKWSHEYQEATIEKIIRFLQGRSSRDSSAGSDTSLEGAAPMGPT

[5] = galactose survival enhancers in mitochondrial complex I cybrids – cell-based, galactose medium, ATP luminescence, primary screen (AID 1645843); settings: complex I mutant cybrid cells, 72 h, stronger effect = higher value;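 note: positive z means more ATP and so rescue of galactose-driven cybrid death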
[6] = target: Mitogen-activated protein kinase 7 (Homo sapiens) (UniProt Q13164); assay: Gal4-ERK5 driven luciferase induction – cell-based, HTS, primary screen (AID 1508626;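 active = luciferase signal above three times the same-plate solvent-only control wells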;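 note: luciferase driven by Gal4-ERK5 fusion binding five Gal4 sites before minimal TATA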); settings: HeLa Gal4-ERK5 transactivation, 18 h, at 5 µM, stronger effect = higher value
Sequence of Mitogen-activated protein kinase 7 (Homo sapiens) (Q13164 whole entry, looked up, the tested form may be a part): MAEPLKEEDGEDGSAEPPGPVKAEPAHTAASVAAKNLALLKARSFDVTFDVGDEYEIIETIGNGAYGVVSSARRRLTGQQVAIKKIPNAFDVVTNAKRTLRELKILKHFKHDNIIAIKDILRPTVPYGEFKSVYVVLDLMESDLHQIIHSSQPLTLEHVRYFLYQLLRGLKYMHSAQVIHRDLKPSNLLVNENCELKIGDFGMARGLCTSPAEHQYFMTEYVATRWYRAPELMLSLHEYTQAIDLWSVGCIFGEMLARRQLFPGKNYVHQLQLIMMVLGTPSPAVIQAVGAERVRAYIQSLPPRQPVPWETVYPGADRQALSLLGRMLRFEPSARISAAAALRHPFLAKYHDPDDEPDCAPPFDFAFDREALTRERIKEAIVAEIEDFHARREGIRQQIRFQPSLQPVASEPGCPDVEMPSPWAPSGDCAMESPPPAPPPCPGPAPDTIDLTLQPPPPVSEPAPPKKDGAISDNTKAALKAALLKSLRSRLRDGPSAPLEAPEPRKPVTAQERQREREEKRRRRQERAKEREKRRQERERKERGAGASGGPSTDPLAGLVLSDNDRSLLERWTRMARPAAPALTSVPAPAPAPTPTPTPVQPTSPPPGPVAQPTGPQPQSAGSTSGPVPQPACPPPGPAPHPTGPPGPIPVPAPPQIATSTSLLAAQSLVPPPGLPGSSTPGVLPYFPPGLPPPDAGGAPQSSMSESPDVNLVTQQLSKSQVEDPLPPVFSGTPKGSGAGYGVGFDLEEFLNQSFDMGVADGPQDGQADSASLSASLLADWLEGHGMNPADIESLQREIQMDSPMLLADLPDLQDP

[7] = chitosan synthesis blockers in C. neoformans – flow cytometry, Cibacron Brilliant Red staining (AID 1347148; call rule not given here;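 note: compound exposure lasted three days at 37 degrees C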); settings: Cryptococcus neoformans chitosan, stronger effect = lower value; at 10 µM unless noted
[8] = MELAS cybrid survival, CellTiter-Glo 48 h, stronger effect = higher value
[9] = Rieske KO mouse fibroblast survival, CellTiter-Glo 72 h
[10] = stronger effect = lower value, cell number ratio, induced over uninduced
[11] = measured here: relative caspase fold change +Dox/-Dox
[12] = measured here: total cells with miR-34 induction, stronger effect = lower value
[13] = measured here: total cells without miR-34 induction

SMILES	outcome [1]	z-score [2, 8]	z-score [2, 9]	fold change [3, 10]	fold change [3, 11]	cell count [3, 12]	cell count [3, 13]	remaining NAD [4]	z-score [5]	luciferase signal [6]	fold fluorescence [7]
c1cnc(N2CCN(Cc3ccc4c(c3)OCO4)CC2)nc1	inactive	-0.549 (inactive) and -0.596 (inactive)	-0.536 and 0.482	–	–	–	–	–	–	–	–
OCc1cccnc1	–	–	–	0.908 (inactive)	1.47	8900	9800	10 nM (inactive)	0.275 (inactive)	–	–
C=CCc1ccc(O)c(OC)c1	–	–	–	0.949 (inactive)	0.583	11000	11600	10 nM (inactive)	–	12 AU (inactive)	–
COc1ccc(-c2cc(C(F)F)nn2-c2ccc(S(N)(=O)=O)cc2)cc1F	–	–	–	0.791 (inactive)	2.48	10300	13000	10 nM (inactive)	–	44 AU (inactive)	–
CNCCCCOc1ccccc1Cc1ccccc1	–	–	–	0.954 (inactive) and 0.995 (inactive)	1.55 and 0.924	7470 and 8010	7840 and 8050	–	-1.31 (inactive) and -0.275 (inactive)	–	–
C=Cc1c(C)c2cc3[nH]c(cc4nc(cc5nc(cc1[nH]2)C(C)=C5CCC(=O)O)C(CCC(=O)O)=C4C)c(C)c3C=C	–	–	–	1.04 (inactive)	1.36	9230	8840	10 nM (inactive)	-0.23 (inactive)	56 AU (inactive)	–
O=C(OCc1ccccc1)c1ccccc1	–	–	–	0.956 (inactive)	3.44	12000	12500	10 nM (inactive)	–	88 AU (inactive)	–
CC(C)NC[C@@H](O)COc1cccc2ccccc12	–	–	–	0.945 (inactive)	0.937	8050	8520	10 nM (inactive)	0.54 (inactive)	52 AU (inactive)	–
Nc1c2c(nc3c1CCC3)CCCC2	–	–	–	1.06 (inactive)	2.56	10500	9920	–	-0.465 (inactive)	–	–
CC(=O)Oc1cccc(O)c1	–	–	–	0.87 (inactive)	5.2	11300	13000	10 nM (inactive)	–	20 AU (inactive)	–
CC[N+](C)(CC)CCOC(=O)C(O)(c1ccccc1)C1CCCCC1 (stereo not given)	–	–	–	0.958 (inactive)	1.3	8830	9210	10 nM (inactive)	0.47 (inactive)	–	–
O=C(NCCN1CCOCC1)c1ccc(Cl)cc1	inactive	0.188 (inactive) and 0.694 (inactive)	0.0884 and 0.188	–	–	–	10300 and 10900 and 9280	–	0.645 (inactive) and 0.32 (inactive)	–	–
COc1cc2c(cc1OC)-c1cc(=Nc3c(C)cc(C)cc3C)n(C)c(=O)n1CC2	inactive	1.02 (inactive)	1.81	–	–	–	–	–	-0.95 (inactive) and -0.575 (inactive) and 0.465 (inactive)	–	11.7 [at 123.3 µM] (inactive)
O=C1CC2(CCCC2)CC(=O)N1CCCCN1CCN(c2ncccn2)CC1	inactive	0.0234 (inactive) and -0.506 (inactive) and -2.15 (inactive)	-3.18 and -0.781 and 0.669	–	–	–	–	10 nM (inactive)	–	112 AU (inactive)	–
COC(=O)C1=C(C)NC(C)=C(C(=O)O[C@@H]2CCCN(Cc3ccccc3)C2)[C@@H]1c1cccc([N+](=O)[O-])c1	–	0.772 (inactive)	0.352	–	–	–	–	–	–	–	–
NC(N)=N/N=C/c1c(Cl)cccc1Cl	inactive	-0.136 (inactive) and 1.02 (inactive)	0.531 and 1.03	–	–	–	–	10 nM (inactive)	-0.795 (inactive) and 0.845 (inactive) and -1.38 (inactive)	52 AU (inactive)	–
CN(C)C(=O)Oc1cccc([N+](C)(C)C)c1	inactive	0.498 (inactive) and -0.72 (inactive)	0.395 and -0.634	–	–	–	–	10 nM (inactive)	0.53 (inactive) and 0.21 (inactive)	48 AU (inactive)	–
CCN(CC)CCNC(=O)c1cc(Cl)c(N)cc1OC	inactive	-1.13 (inactive) and 0.206 (inactive) and 0.37 (inactive)	-0.268 and 0.0241 and 0.87	–	–	–	–	10 nM (inactive)	-0.285 (inactive) and 0.055 (inactive) and 0.595 (inactive)	100 AU (inactive)	–
O=C1NCC2(CCN(CCc3ccccc3)CC2)O1	inactive	-0.249 (inactive) and 0.534 (inactive)	-0.174 and -0.0853	–	–	–	–	10 nM (inactive)	0.155 (inactive)	52 AU (inactive)	–
COCCc1ccc(OCC(O)CNC(C)C)cc1 (stereo not given)	inactive	-0.374 (inactive) and 0.559 (inactive) and -0.0156 (inactive)	-0.175 and -0.344 and -0.724	–	–	–	–	10 nM (inactive)	0.4 (inactive) and 0.695 (inactive)	40 AU (inactive)	–
